Assay results reported in PubChem BioAssay (NCI).
About 83,000 compounds went through this panel and 20% of them were active in at least one assay; those are over-represented in the sample as a whole.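 A percent growth of 40 corresponds to 60% growth inhibition; 0 means no net growth; -100 means all cells died. Active threshold: below 10.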 Calls of active or inactive are those of the source.

Legend:
Assay in all cases: NCI-60 one-dose screen, 48 h (100 = growth as untreated, 0 = no growth, -100 = all killed)
Conditions in all cases: 10 µM unless noted
SK-MEL-2 melanoma = system: SK-MEL-2 melanoma
EKVX NSCLC = system: EKVX NSCLC
SN12C renal = system: SN12C renal
UO-31 renal = system: UO-31 renal
TK-10 renal = system: TK-10 renal
ACHN renal = system: ACHN renal
CAKI-1 renal = system: CAKI-1 renal
A498 renal = system: A498 renal
CCRF-CEM leukemia = system: CCRF-CEM leukemia
RPMI-8226 leukemia = system: RPMI-8226 leukemia
OVCAR-8 ovarian = system: OVCAR-8 ovarian
OVCAR-5 ovarian = system: OVCAR-5 ovarian
OVCAR-4 ovarian = system: OVCAR-4 ovarian
SK-OV-3 ovarian = system: SK-OV-3 ovarian
IGROV1 ovarian = system: IGROV1 ovarian
OVCAR-3 ovarian = system: OVCAR-3 ovarian
HS 578T breast = system: HS 578T breast
NCI/ADR-RES ovarian = system: NCI/ADR-RES ovarian

Measured: growth

C/C(=N\Nc1ccc(S(N)(=O)=O)cc1)c1ccc(N=Nc2c(Nc3ccccc3)[nH][nH]c2=O)cc1
active: SK-MEL-2 melanoma -51.9% | SN12C renal -12.9% | CCRF-CEM leukemia 3.59% | RPMI-8226 leukemia 3.47% | OVCAR-8 ovarian -20.2% | SK-OV-3 ovarian -15.5% | OVCAR-3 ovarian -2.25%
inactive: EKVX NSCLC 62.5% | UO-31 renal 86.1% | TK-10 renal 71.9% | ACHN renal 42.4% | CAKI-1 renal 77.1% | A498 renal 35.2% | OVCAR-5 ovarian 58.3% | OVCAR-4 ovarian 42.6% | IGROV1 ovarian 43.3% | HS 578T breast 21.5% | NCI/ADR-RES ovarian 89.6%

CN1CCN(c2ccc3c(c2)nc(NNC(=O)c2ncccn2)c2cccn23)CC1
inactive: RPMI-8226 leukemia 28.4% | IGROV1 ovarian 11.3% | HS 578T breast 26.5%
active: SK-MEL-2 melanoma -7.45% | EKVX NSCLC -73.2% | SN12C renal 6.25% | UO-31 renal 1.76% | TK-10 renal -87.5% | ACHN renal -83.7% | CAKI-1 renal -80.9% | A498 renal -95% | CCRF-CEM leukemia 7.34% | OVCAR-8 ovarian -4.43% | OVCAR-5 ovarian -62.9% | OVCAR-4 ovarian -41.7% | SK-OV-3 ovarian -13.2% | OVCAR-3 ovarian -22.8% | NCI/ADR-RES ovarian 4.15%

O=C1C(=Nc2ccc(F)c(Cl)c2)c2cccc3cccc1c23
inactive: SK-MEL-2 melanoma 97.5% | EKVX NSCLC 75.5% | SN12C renal 57.3% | UO-31 renal 38.2% | TK-10 renal 111% | ACHN renal 32.2% | CAKI-1 renal 55.4% | A498 renal 118% | OVCAR-5 ovarian 94.7% | OVCAR-4 ovarian 86.1% | SK-OV-3 ovarian 87.4% | IGROV1 ovarian 66.4% | OVCAR-3 ovarian 25.3% | HS 578T breast 89.9% | NCI/ADR-RES ovarian 84.1%
active: CCRF-CEM leukemia 6.25% | RPMI-8226 leukemia 8.45% | OVCAR-8 ovarian 3.58%

Cc1ccc(-c2nnc3ccc(N/N=C/c4ccccc4)nn23)cc1
inactive: SK-MEL-2 melanoma 102% | EKVX NSCLC 76.9% | SN12C renal 101% | UO-31 renal 84.5% | TK-10 renal 104% | ACHN renal 95.4% | CAKI-1 renal 83.3% | A498 renal 105% | CCRF-CEM leukemia 88.8% | RPMI-8226 leukemia 80.6% | OVCAR-8 ovarian 87.1% | OVCAR-5 ovarian 107% | OVCAR-4 ovarian 69.1% | SK-OV-3 ovarian 100% | IGROV1 ovarian 98.9% | OVCAR-3 ovarian 30.3% | HS 578T breast 46.6% | NCI/ADR-RES ovarian 84.1%

COc1ccc(C(=O)/C=C/c2ccccc2Cl)cc1S(N)(=O)=O
inactive: SK-MEL-2 melanoma 108% | EKVX NSCLC 97.3% | SN12C renal 97.2% | UO-31 renal 84.9% | TK-10 renal 97.6% | ACHN renal 101% | CAKI-1 renal 102% | A498 renal 119% | CCRF-CEM leukemia 111% | RPMI-8226 leukemia 120% | OVCAR-8 ovarian 110% | OVCAR-5 ovarian 99.3% | OVCAR-4 ovarian 118% | SK-OV-3 ovarian 110% | IGROV1 ovarian 101% | OVCAR-3 ovarian 90.7% | HS 578T breast 107% | NCI/ADR-RES ovarian 104%

COc1ccccc1/C=C/C(=O)c1ccc(OC)c(S(N)(=O)=O)c1
inactive: SK-MEL-2 melanoma 78.4% | EKVX NSCLC 23.2% | SN12C renal 15.5% | UO-31 renal 24.7% | TK-10 renal 41.5% | ACHN renal 21.4% | CAKI-1 renal 20.9% | A498 renal 105% | OVCAR-5 ovarian 12.4% | OVCAR-4 ovarian 42.9% | SK-OV-3 ovarian 47.5% | IGROV1 ovarian 38.9% | HS 578T breast 60.4% | NCI/ADR-RES ovarian 22.9%
active: CCRF-CEM leukemia 6.32% | RPMI-8226 leukemia 4.34% | OVCAR-8 ovarian -9.18% | OVCAR-3 ovarian 7.84%

COc1ccc(C(=O)/C=C/c2cccnc2)cc1S(N)(=O)=O
active: CCRF-CEM leukemia 5.54% | RPMI-8226 leukemia -7.06%
inactive: SK-MEL-2 melanoma 104% | EKVX NSCLC 63.3% | SN12C renal 37.7% | UO-31 renal 28% | TK-10 renal 66.8% | ACHN renal 50.7% | CAKI-1 renal 52.6% | A498 renal 103% | OVCAR-8 ovarian 17.6% | OVCAR-5 ovarian 77.2% | OVCAR-4 ovarian 91.7% | SK-OV-3 ovarian 88.1% | IGROV1 ovarian 59.5% | OVCAR-3 ovarian 17% | HS 578T breast 89.9%

NS(=O)(=O)c1ccc(-n2cc(-c3cccc(NC(=O)c4cc(Cl)cc(Cl)c4)c3)nn2)cc1
inactive: SK-MEL-2 melanoma 96.7% | EKVX NSCLC 88.8% | SN12C renal 88% | UO-31 renal 115% | TK-10 renal 114% | ACHN renal 95.8% | CAKI-1 renal 94.2% | A498 renal 135% | CCRF-CEM leukemia 56.7% | RPMI-8226 leukemia 92.6% | OVCAR-8 ovarian 26.8% | OVCAR-5 ovarian 81.2% | OVCAR-4 ovarian 73.6% | SK-OV-3 ovarian 90.2% | IGROV1 ovarian 101% | OVCAR-3 ovarian 48.2% | HS 578T breast 89.2%

COc1ccc(C(=O)/C=C/c2cccc3ccccc23)cc1S(N)(=O)=O
active: EKVX NSCLC -6.08% | SN12C renal 6.92% | UO-31 renal -68.9% | ACHN renal -27.1% | CCRF-CEM leukemia 4.74% | RPMI-8226 leukemia -10.6% | OVCAR-8 ovarian -13.6% | OVCAR-5 ovarian 1.13% | OVCAR-3 ovarian -50.7%
inactive: SK-MEL-2 melanoma 45.8% | TK-10 renal 22.6% | CAKI-1 renal 13.9% | A498 renal 107% | OVCAR-4 ovarian 43.5% | SK-OV-3 ovarian 44.7% | IGROV1 ovarian 38.7% | HS 578T breast 55.2% | NCI/ADR-RES ovarian 15.1%
